# Experimental data published in the supplement of paper PMC10646978.
# ± gives the standard deviation.
# Experiments:
# Details in all cases: modulator concentration 10 µM
# [1] = system: RAW-Dual (murine macrophage reporter line); test: NF-kB reporter (SEAP) activity fold change vs agonist alone; higher = enhanced NF-kB activity
# Procedure, shortened: (§1)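 RAW-Dual murine macrophage reporter cells were seeded at 50 000 per well in 384-well plates and pre-incubated 1 hour at 37 °C with compound pin-transferred to 10 μM final. After 1 hour, a PRR agonist was added and cells incubated overnight. Supernatant NF-κB (SEAP, QUANTI-Blue, 620 nm absorbance) and IRF (Lucia luciferase, QUANTI-Luc, luminescence) signals were divided by the mean agonist-only control on the same plate to give fold change. Two replicate plates were averaged, with errors by propagation.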
# [2] = system: RAW-Dual (murine macrophage reporter line); test: IRF reporter (Lucia luciferase) activity fold change vs agonist alone; higher = enhanced IRF activity
# Procedure, shortened: as §1
# [3] = system: RAW-Dual (murine macrophage reporter line); test: viability score (confluency relative to resting cells, overnight) (fraction); higher = more viable, active = viable (0.7 or more)
# Procedure, shortened: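 Overnight exposure to 10 μM final compound was carried out on RAW-Dual macrophages in 384-well plates. IncuCyte software generated two confluency masks over all wells imaged with IncuCyte. The viability score gives confluency in relation to resting cells. A compound met the cutoff if each mask exceeded 70% of resting cells.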
# [4] = agonist: CpG ODN 1826 0.5 ug/mL
SMILES,"NF-kB reporter [1, 4]",NF-kB reporter ([1]; agonist: LPS 0.1 ug/mL),NF-kB reporter ([1]; agonist: MPLA […]),IRF reporter ([2]; agonist: 3'3'-cGAMP 10 ug/mL),IRF reporter ([2]; agonist: LPS 0.1 ug/mL),IRF reporter ([2]; agonist: MPLA […]),viability score [3]
O=c1oc2c(O)c(O)cc3c(=O)oc4c(O)c(O)cc1c4c23,1.05 ± 0.32,0.944 ± 0.051,0.963 ± 0.1,0.85 ± 0.055,1.11 ± 0.12,1.1 ± 0.22,0.997 (active)
O=c1[nH]c(NN=Cc2c3ccccc3cc3ccccc23)nc2ccccc12,0.919 ± 0.085,1.03 ± 0.061,0.971 ± 0.066,0.935 ± 0.048,1.82 ± 0.16,1.23 ± 0.19,0.999 (active)
CC(C)(O)C#Cc1ccccn1,0.931 ± 0.052,0.93 ± 0.14,0.909 ± 0.072,0.916 ± 0.05,1.11 ± 0.096,1.08 ± 0.29,1.01 (active)
Cl.Nc1ccn([C@@H]2O[C@H](CO)[C@@H](O)[C@@H]2O)c(=O)n1,1.61 ± 0.12,1.13 ± 0.068,1.06 ± 0.047,0.87 ± 0.13,1.03 ± 0.1,0.8 ± 0.079,0.579 (inactive)
O=C(c1csc(-c2ccccc2)n1)N1CCCN(C2CCC2)CC1,0.763 ± 0.041,1.17 ± 0.094,0.937 ± 0.063,0.927 ± 0.081,1.19 ± 0.13,1.24 ± 0.12,1.01 (active)
Cc1cc(CCC(=O)N(C)C2CN(c3ccc4nnc(C)n4n3)C2)ccc1F,1.11 ± 0.058,1.1 ± 0.091,0.918 ± 0.046,1.19 ± 0.073,1.12 ± 0.095,1.11 ± 0.16,0.979 (active)
CSc1nc2cccc(F)c2c(=O)n1C1CC1,1.06 ± 0.078,1.02 ± 0.093,1.18 ± 0.076,1.09 ± 0.051,1.31 ± 0.25,1.52 ± 0.38,0.67 (inactive)
Cc1ccc2[nH]c3nc(NN)nnc3c2c1,1.03 ± 0.079,0.929 ± 0.077,0.967 ± 0.024,0.913 ± 0.05,0.998 ± 0.077,0.836 ± 0.071,1 (active)
Nc1nnc(C(=O)O)[nH]1,1.04 ± 0.083,1.14 ± 0.08,1.03 ± 0.043,1.06 ± 0.2,1.03 ± 0.1,1.23 ± 0.19,1 (active)
c1ccc(CSc2nnc(-c3cccnc3)o2)nc1,0.986 ± 0.056,1.09 ± 0.084,1 ± 0.074,0.992 ± 0.036,0.95 ± 0.13,0.858 ± 0.33,1 (active)
COc1ccc(NC(=O)CN2C(=O)c3ccccc3C2=O)c([N+](=O)[O-])c1,0.798 ± 0.064,0.948 ± 0.087,0.989 ± 0.11,0.963 ± 0.048,1.29 ± 0.082,1.36 ± 0.13,1.01 (active)
CCOP(C)(=O)C(c1ccccc1)N(C)S(C)(=O)=O (configuration not stated),1.01 ± 0.089,1.04 ± 0.058,1.03 ± 0.062,1.03 ± 0.046,1.66 ± 0.19,1.22 ± 0.17,1.01 (active)
Cn1c(=O)[nH]c2nnc(-c3ccncc3)nc2c1=O,0.815 ± 0.07,0.872 ± 0.077,1.07 ± 0.12,0.935 ± 0.05,1.32 ± 0.15,1.47 ± 0.2,1.02 (active)
COCc1cc(C)nc2sc(C(=O)c3cccc([N+](=O)[O-])c3)c(N)c12,0.804 ± 0.063,0.719 ± 0.034,0.78 ± 0.29,0.943 ± 0.043,1.36 ± 0.12,1.53 ± 0.14,1.01 (active)
COc1ccc(OC)c(S(=O)(=O)N2CCC(Oc3nc4c(C)cccc4s3)CC2)c1,0.687 ± 0.039,0.889 ± 0.092,1.02 ± 0.072,0.741 ± 0.042,1.15 ± 0.26,1.41 ± 0.57,0.908 (active)
O=C(NCC1(O)CCc2ccccc2C1)Nc1ccccc1C(F)(F)F (configuration not stated),0.914 ± 0.18,1.02 ± 0.11,1.18 ± 0.074,0.973 ± 0.05,1.17 ± 0.2,1.31 ± 0.42,0.908 (active)
CC1=CC(=NS(=O)(=O)c2ccc(C)cc2)C=C(Cl)C1=O,0.635 ± 0.068,0.706 ± 0.038,0.68 ± 0.062,0.451 ± 0.02,0.611 ± 0.04,0.428 ± 0.038,0.89 (active)
Cc1sccc1-c1csc(Nc2cccnc2)n1.Cl,0.603 ± 0.028,0.918 ± 0.075,1.16 ± 0.21,0.6 ± 0.029,1.19 ± 0.23,1.62 ± 0.53,0.902 (active)
CCCOc1ccc(C2NC(=O)NC(C)=C2C(=O)OC(C)C(C)(C)C)cc1OC (configuration not stated),0.557 ± 0.033,1.04 ± 0.063,0.746 ± 0.052,0.478 ± 0.016,0.722 ± 0.077,0.656 ± 0.061,0.96 (active)
CC(=O)Oc1cc2c(s1)CCN(C(C(=O)C1CC1)c1ccccc1F)C2 (configuration not stated),0.988 ± 0.15,1.2 ± 0.36,0.844 ± 0.05,0.919 ± 0.035,1.28 ± 0.31,1.1 ± 0.18,0.985 (active)
C[C@@H](O)[C@H]1C(=O)N2C(C(=O)O)=C(SCCNC=N)C[C@H]12.O,0.988 ± 0.074,1.01 ± 0.049,0.981 ± 0.034,0.897 ± 0.086,1.04 ± 0.089,1.25 ± 0.14,0.999 (active)
COc1ccc(CN2CCN(c3cc(C)nc4c5c(C)cc(C)nc5nn34)CC2)cc1F,1.02 ± 0.08,0.961 ± 0.071,1.06 ± 0.13,1.17 ± 0.037,1.34 ± 0.18,1.42 ± 0.2,0.995 (active)
CC1CC(OC(=O)C(O)c2ccccc2)CC(C)(C)N1C (configuration not stated) [Prestw-794],1.07 ± 0.17,1.25 ± 0.12,1.02 ± 0.08,0.97 ± 0.027,1.09 ± 0.2,1.22 ± 0.15,1 (active)
N[C@@H](CC(=O)N1CCn2c(nnc2C(F)(F)F)C1)Cc1cc(F)c(F)cc1F,0.793 ± 0.19,0.989 ± 0.063,0.905 ± 0.058,0.908 ± 0.044,1.05 ± 0.12,1.1 ± 0.16,0.998 (active)
CCOC(=O)c1cnn(CCOc2ccccc2)c1N,1.05 ± 0.081,0.851 ± 0.079,1.02 ± 0.11,0.975 ± 0.052,1.22 ± 0.13,1.31 ± 0.2,1 (active)
COC(=O)C1=CN(C2CC2)C=C(C(=O)OC)C1c1ccccc1Cl,1.12 ± 0.1,0.722 ± 0.07,1.1 ± 0.052,0.945 ± 0.11,0.905 ± 0.039,1.06 ± 0.17,1 (active)
